Among all 2,400 compounds or so, about 750 (31%) were called active.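 The calls were made as follows: active = median signal gain over dofetilide-blocked control wells reaching their mean plus 3 SD, so readout 1 at least 0; inactive = the rest.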 The list shows a part of the results.
What follows are molecules tested against Voltage-gated inwardly rectifying potassium channel KCNH2 (Homo sapiens) (UniProt Q12809) (assay: modulators restoring hERG flux under dofetilide – cell-based, thallium flux, duplicate retest, dofetilide IC70, confirmation (AID 1835)). Conditions: hERG cell line, FluxOR thallium flux, dofetilide-blocked; at 10 µM; hits give high values.
Voltage-gated inwardly rectifying potassium channel KCNH2 (Homo sapiens), sequence (Q12809 whole entry, looked up): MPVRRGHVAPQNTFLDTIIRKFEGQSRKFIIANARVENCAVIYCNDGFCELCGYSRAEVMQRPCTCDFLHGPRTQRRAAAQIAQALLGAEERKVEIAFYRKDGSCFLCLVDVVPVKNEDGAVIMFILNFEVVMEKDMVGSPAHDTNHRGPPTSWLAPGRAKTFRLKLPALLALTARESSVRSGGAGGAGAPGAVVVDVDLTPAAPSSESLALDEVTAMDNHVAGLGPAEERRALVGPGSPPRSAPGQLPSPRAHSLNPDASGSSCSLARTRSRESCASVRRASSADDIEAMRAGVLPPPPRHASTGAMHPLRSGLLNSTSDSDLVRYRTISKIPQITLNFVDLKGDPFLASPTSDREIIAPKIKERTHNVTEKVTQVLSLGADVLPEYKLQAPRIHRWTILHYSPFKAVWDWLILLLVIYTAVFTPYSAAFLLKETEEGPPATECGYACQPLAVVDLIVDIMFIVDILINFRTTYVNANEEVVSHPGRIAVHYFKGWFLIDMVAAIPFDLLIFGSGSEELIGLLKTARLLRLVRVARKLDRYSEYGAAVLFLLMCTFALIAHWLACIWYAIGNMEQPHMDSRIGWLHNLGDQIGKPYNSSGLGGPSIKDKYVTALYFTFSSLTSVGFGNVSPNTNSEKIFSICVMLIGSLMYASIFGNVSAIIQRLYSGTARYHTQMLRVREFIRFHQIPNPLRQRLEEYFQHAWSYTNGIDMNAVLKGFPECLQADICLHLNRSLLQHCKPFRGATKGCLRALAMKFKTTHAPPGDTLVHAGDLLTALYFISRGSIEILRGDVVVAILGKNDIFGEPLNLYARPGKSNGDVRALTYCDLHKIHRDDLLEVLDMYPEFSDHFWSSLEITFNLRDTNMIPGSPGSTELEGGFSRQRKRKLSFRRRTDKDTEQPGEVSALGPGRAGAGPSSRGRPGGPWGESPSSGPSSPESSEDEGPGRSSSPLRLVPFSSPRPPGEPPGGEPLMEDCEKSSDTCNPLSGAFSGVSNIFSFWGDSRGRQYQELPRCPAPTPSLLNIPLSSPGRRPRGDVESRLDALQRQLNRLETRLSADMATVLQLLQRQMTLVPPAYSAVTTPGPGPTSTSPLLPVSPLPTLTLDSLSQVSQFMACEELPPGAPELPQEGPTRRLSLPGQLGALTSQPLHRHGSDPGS

| SMILES | activity increase over dofetilide control, less the hit threshold |
| --- | --- |
| COc1cccc2cc(-c3nc4ccccc4[nH]3)c(=O)oc12 | -24% (inactive) |
| O=C(O)c1cccc(C(=O)Nc2cccc(NC(=O)C3CCCO3)c2)c1 (stereo not given) | -14% (inactive) |
| COc1ccc(C(=O)N2CCN(Cc3ccc4c(c3)OCO4)CC2)cc1[N+](=O)[O-] | -7% (inactive) |
| COc1ccc(NC(=O)C(=O)NNC(=O)c2ccc(Cl)cc2Cl)cc1 | 59% (active) |
| CN(C(=S)NC(=O)c1ccccc1Br)C1CCCCC1 | 1% (active) |
| COc1ccc(C(=O)NNC(=O)C(=O)Nc2cccc3ccccc23)cc1 | 51% (active) |
| CC(=O)N1c2ccc(N=Cc3cc(Br)cc(Br)c3O)cc2CC1C (stereo not given) | -5% (inactive) |
| O=C(NC(=S)Nc1ccc(N2CCOCC2)c(Cl)c1)c1sc2ccccc2c1Cl | 15% (active) |
| COC(=O)CNC(=S)NC(=O)c1ccc(C(C)(C)C)cc1 | -8% (inactive) |
| COc1ccc(NC(=O)N2CCN(c3ccc([N+](=O)[O-])cc3)CC2)cc1OC | -14% (inactive) |
| Cc1cc(=O)[nH]c(=S)n1-c1ccccc1 | -14% (inactive) |
| Oc1ccc(/C=N/Nc2nccnc2Cl)c(O)c1 | 8% (active) |
| CC1CCCCC1NC(=S)NC(=O)c1sc2ccccc2c1Cl (stereo not given) | 5% (active) |
| O=C(COc1ccc(Br)cc1Cl)NC(=S)N1CCc2ccccc21 | -4% (inactive) |
| Cc1ccc(Cn2c(=S)[nH]c3ccccc3c2=O)cc1 | 3% (active) |
| CCOc1ccccc1C(=O)NC1CC2CCCC(C1)N2Cc1nnnn1Cc1ccco1 (stereo not given) | -24% (inactive) |
| CCc1c(C)nc(SC)n(CC#N)c1=O | -2% (inactive) |
| COc1ccccc1C1C(C(=O)c2ccc(C)o2)=C(O)C(=O)N1c1cc(C)on1 (stereo not given) | -1% (inactive) |
| CCc1ccc(S(=O)(=O)NC(=S)NC2CCCCC2)cc1 | 35% (active) |
| O=S(=O)(c1ccc(F)cc1)N1CCN(c2ccc(F)cc2)CC1 | -15% (inactive) |
| COCCn1c(=S)[nH]c2sc3c(c2c1=O)CCC(C)C3 (stereo not given) | 44% (active) |
| O=C(CN1CCN(c2ccc(Cl)cc2)CC1)Nc1ccc(F)cc1 | -15% (inactive) |
| COc1cc(OC)cc(C(=O)O/N=C(\N)c2cccc(C)c2)c1 | -14% (inactive) |
| Cc1ccc(C(=O)NC(=S)N2CCN(c3cc(C)ccc3C)CC2)cc1 | -3% (inactive) |
| COCCNC(=O)C1CC(=O)N(c2ccc(OC)cc2)C1c1ccc(OC)cc1 (stereo not given) | -24% (inactive) |

| SMILES | activity increase over dofetilide control, less the hit threshold |
| --- | --- |
| Oc1c(Cl)cc(Cl)cc1Sc1cc(Cl)cc(Cl)c1O | 76% (active) |
| CC1CCCC(C)N1S(=O)(=O)c1ccc(NC(=O)CCn2cnc3ccccc3c2=O)cc1 (stereo not given) | -12% (inactive) |
| CNC(=S)N/N=C/c1cc(Br)cc(Br)c1O | -3% (inactive) |
| Cc1cc(C=O)c2c(c1)C=CC1(Oc3ccccc3C(=O)N1C)O2 (stereo not given) | -29% (inactive) |
| CC(C)(C)NC(=O)C(=O)NNC(=O)COc1ccc(Br)cc1 | 33% (active) |
| O=C(Nc1ccc(N2CCN(C(=O)c3ccc(Cl)cc3)CC2)cc1)c1ccc([N+](=O)[O-])o1 | -11% (inactive) |
| COc1ccc(NC(=O)CNC(=O)c2cccs2)cc1Cl | -8% (inactive) |
| COc1ccc(-c2nc(-c3ccccn3)ncc2S(C)(=O)=O)cc1 | -15% (inactive) |
| S=C(N/N=C/c1ccccc1Cl)Nc1cccc(Cl)c1Cl | 23% (active) |
| COc1ccc(N2CCN(C(=S)Nc3cccc(OC)c3)CC2)cc1 | -11% (inactive) |
| C/C(Cl)=C\Cn1c(O)c(N=NC(N)=S)c2cc(Br)ccc21 | 49% (active) |
| Cc1cc(-c2nnc(SCC(=O)Nc3ccc(C(F)(F)F)cc3)n2C)no1 | -23% (inactive) |
| CCOc1ccc2[nH]c(=O)c(CN(Cc3ccc(C)cc3)C(=O)N3CCCC3)cc2c1 | -8% (inactive) |
| C/C(=N\NC(N)=S)c1cccnc1 | -8% (inactive) |
| Cc1cccc(C(=O)NC(=S)N2CCc3ccccc3C2)c1 | 32% (active) |
| CC(NC(=O)c1ccncc1)C(C)(C)C (stereo not given) | -4% (inactive) |
| COc1cc(S(=O)(=O)n2cnc(C)c2)ccc1Cl | -20% (inactive) |
| CCCNc1c(NS(=O)(=O)c2cccc(C#N)c2)c(=O)oc2ccccc12 | -6% (inactive) |
| CSc1ccc(/C=N/NC(=O)c2cccs2)cc1 | -17% (inactive) |
| CC1=NN(c2nc(-c3ccccc3)cs2)C(=O)C1N=Nc1ccccc1 (stereo not given) | -31% (inactive) |
| O=C(CCSCCc1ccccn1)Nc1cccc([N+](=O)[O-])c1 | -4% (inactive) |
| OC(CNCC(c1ccc(Cl)cc1Cl)c1c[nH]c2ccccc12)c1ccccc1 (stereo not given) | -48% (inactive) |
| CC(C)C(=O)Nc1ccc(NC(=O)CCc2ccccc2)cn1 | -14% (inactive) |
| COc1ccc(CCN2C(=O)CSC2=S)cc1OC | -16% (inactive) |
| Cc1[nH]n(-c2ccccc2)c(=O)c1N=Nc1ccc(C(N)=O)cc1 | -23% (inactive) |

— PubChem BioAssay AID1835 (Johns Hopkins Ion Channel Center, 2009)
